The whole screen tested about 220,000 compounds, of which about 2,000 (0.91%) were called active. Roughly 2% stayed inconclusive and do not appear here. Rule as the data show it: inconclusive = inhibition above about 80% without an active follow-up result; inactive = below that; test concentration not stated here. Only a sample is shown. Measured potencies and affinities stand elsewhere.

Here are results for 92 compounds from PubChem BioAssay AID1626 (SRMLSC, 2009).

The nature of this assay: M. tuberculosis H37Rv growth inhibitors, H37Rv strain (AID 1626).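 Also: bacteria incubated seven days before Alamar blue readout; 0% = bacteria only wells and 100% = bacteria with antibiotic wells.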 As to conditions: stronger effect = higher value, concentration not given here.
As usually defined, the inhibition is the drop in the measured response relative to a control, in per cent. In the case of `CCC(=O)/C=C1\Sc2ccc(OC)cc2N1CCO`, the inhibition was -14.1% (inactive). Turning to `CCC(/C=C1\Sc2ccc(OC)cc2N1CC)=C\c1sc2ccc(OC)cc2[n+]1CCCS(=O)(=O)[O-]`, the inhibition is 0.61% (inactive). For `O=C(NC1CCS(=O)(=O)C1)C1C2CC3CC(C2)CC1C3` (configuration not stated), the inhibition is 0.76% (inactive).

For the compound `O=C1CCCC(=O)C1Sc1ccc(Cl)cc1`, the inhibition is 3.4% (inactive). Regarding `CC1(C)OC(c2ccccc2)=C/C(=C/C=Nc2ccccc2)O1`, the inhibition is -2.83% (inactive). Take `COc1ccc(N=C/C=C2\C=C(c3ccccc3)OC(C)(C)O2)cc1`: the inhibition was 76.4% (inactive).

`C1CSC2(N1)C1CC3CC2CC(C1)C31NCCS1` (configuration not stated): the inhibition was -4.53% (inactive). For `Cc1cc(C)cc(NC(=O)c2ccccc2CC[N+](=O)[O-])c1` the value was 58.2% (inactive); for `CC(C)(C)c1ccc(C(=O)NCCN2CCCC2)cc1`, -0.48% (inactive); for `O=C(NCCCN1CCN(CCCNC(=O)c2ccc(F)cc2)CC1)c1ccc(F)cc1`, -9.24% (inactive). Turning to `CCOC(=O)c1ccc(NC(=O)NCCc2ccccc2OC)cc1`, the inhibition was 5.79% (inactive). Consider `CCN(CC)C(=O)c1c(C)[nH]c(=S)c(C#N)c1-c1ccco1`, for which the inhibition was -4.78% (inactive).

For the compound `Brc1ccc(-c2cn3cccnc3n2)cc1`, the inhibition is -1.72% (inactive). Regarding `Brc1ccc(-c2cn3ccccc3n2)cc1`, the inhibition was -4.5% (inactive). For `O=C1C2=C(CCCC2)C(=O)N1CNc1ccccc1` the value was -13.7% (inactive); for `O=C1CCC(=O)N1CNc1cccnc1`, -9.49% (inactive); for `CCn1c(=S)sc2c(=O)n(-c3ccccc3)c(=S)[nH]c21`, -1.81% (inactive). As for `COc1ccc(C(=O)N2CCN(c3ccccc3OC)CC2)cc1`, the inhibition is 0.49% (inactive).

For `O=C(O)/C=C/c1ccc(S(=O)(=O)NCc2cccnc2)cc1`, the inhibition is -0.59% (inactive). In the case of `CC1CCCC(NC(=O)CSc2ccc(F)cc2)C1C` (configuration not stated) it was -2.7% (inactive). For `CN(CC(O)COC(c1ccccc1)c1ccccc1)C1CCCCC1` (configuration not stated) the value was 5.91% (inactive); for `Cc1ccc(C)c(Oc2cc(NC(=O)CCCn3nc(C)c([N+](=O)[O-])c3C)cc([N+](=O)[O-])c2)c1`, 5.87% (inactive); for `Cc1ccccc1Oc1cc(NC(=O)CCCn2nc(C)c([N+](=O)[O-])c2C)cc([N+](=O)[O-])c1`, 4.71% (inactive). For `Cc1cc([N+](=O)[O-])nn1CCCC(=O)Nc1cc(Oc2ccccc2)cc([N+](=O)[O-])c1` the value was 33.1% (inactive); for `Cc1nn(CCCC(=O)Nc2cc(Oc3ccccc3)cc([N+](=O)[O-])c2)c(C)c1[N+](=O)[O-]`, 4.46% (inactive); for `Cc1cc([N+](=O)[O-])nn1CCCC(=O)Nc1cc(Oc2ccc(F)cc2)cc([N+](=O)[O-])c1`, 76% (inactive). On to `Cc1c(Cl)c([N+](=O)[O-])nn1CCCC(=O)Nc1cccc(Cl)c1`, for which the inhibition is -0.67% (inactive).

In the case of `CN1CCC(C2(O)c3ccccc3CCc3ccccc32)CC1`, the inhibition is -4.72% (inactive). For `Cc1ccc(-c2nn(-c3ccccc3)cc2/C=N/NC(=O)CSc2nnc(C)n2-c2ccccc2)cc1` the value was 5.75% (inactive); for `COc1cc(NC(=O)CCCc2c[nH]c3ccccc23)cc(OC)c1`, 13% (inactive).

Turning to `COc1ccc(/C=N/NC(=O)c2cc(C34CC5CC(CC(C5)C3)C4)[nH]n2)cc1OC`, the inhibition is -1.09% (inactive). Consider `COCCN1C(=O)N[C@@H](c2cccc(F)c2)C(C(=O)OC)=C1C`, for which the inhibition is -7.87% (inactive). In the case of `CC(=O)c1ccc(NC(=O)C(NC(=O)c2ccccc2)=C(C)C)cc1` it was -4.51% (inactive); in that of `Clc1ccc(-c2nc3cnccn3c2Nc2ccc3c(c2)OCO3)cc1`, 31% (inactive); in that of `Clc1ccc(-c2nc3ncccn3c2Nc2ccc3c(c2)OCO3)cc1`, 7.95% (inactive). Regarding `Cc1cccc2nc(-c3cccnc3)c(Nc3ccccc3)n12`, the inhibition is -0.36% (inactive). In the case of `Cc1ccccc1Nc1c(-c2ccncc2)nc2ccc(Cl)cn12` it was -2.88% (inactive); in that of `Cc1ccc2nc(-c3ccco3)c(Nc3ccccc3)n2c1`, 2.97% (inactive). As for `Cc1cccc2nc(-c3ccco3)c(Nc3ccccc3)n12`, the inhibition was -7.83% (inactive).

`Cc1ccc2nc(-c3cccnc3)c(Nc3ccccc3C)n2c1`: the inhibition is 5.59% (inactive).

`Cc1ccc2nc(-c3ccncc3)c(Nc3ccccc3)n2c1`: the inhibition was 2.3% (inactive). For `CCN1CCN(C(=O)COc2ccc3c(c2)C(=O)CC2(CCN(C(C)=O)CC2)O3)CC1` the value was -8.68% (inactive); for `CCOC(=O)C1CCN(C(=O)CSc2ccc(Cl)cc2)CC1`, 1.63% (inactive). For the compound `O=C(c1ccc([N+](=O)[O-])c(CS(=O)(=O)c2ccc(Cl)cc2)c1)N1CCCCC1`, the inhibition is 3.1% (inactive). For `CCOC(=O)CSc1ccc2nnc(CCNS(=O)(=O)c3ccc(C)cc3)n2n1` the value was 4.15% (inactive). With `Cc1oc(C(C)(C)C)c(CN2CCCC2)c1C(=O)O`, the inhibition was 5.71% (inactive). On to `Cc1cccc(-c2nnc(SCC#N)n2C)c1`, for which the inhibition is 1.96% (inactive). For `CCOC(=O)c1cc(C(C)(C)C)nc(SC)c1C#N` the value was 0.56% (inactive).

In the case of `COc1ccc(C(O)P(=O)(OCC(C)C)OCC(C)C)c(OC)c1` (configuration not stated), the inhibition was 5.08% (inactive). For `Cc1cc(C)n2nc(C(=O)Nc3nccs3)nc2n1` the value was -4.36% (inactive); for `O=c1c2c3c(sc2nc2sc(CN4CCOCC4)cn12)CCCC3`, -5.88% (inactive). `O=C(O)CCSCC(=O)Nc1c(C(=O)C2CC2)oc2ccccc12`: the inhibition was -2.71% (inactive). In the case of `CC(=O)Nc1c(C(=O)C2CC2)oc2ccccc12` it was 8.66% (inactive); in that of `CC1(C)Cc2ccccc2C(N/N=C/c2ccc([N+](=O)[O-])cc2)=N1`, 3.59% (inactive).

Take `CSCCC(NC(=O)c1ccc([N+](=O)[O-])cc1Cl)C(=O)OCC(=O)NCCCc1ccccc1` (configuration not stated): the inhibition is -2.31% (inactive).

Take `CC(=O)Nc1ccccc1-c1ccc(C)o1`: the inhibition was -8.39% (inactive). `Cc1cnc(C(=O)Nc2ccccc2-c2ccc(C)o2)cn1`: the inhibition was -0.7% (inactive).

As for `CCC(=O)N(C)CCc1cc2c(c(OC)c1/C=N/NC(=O)[C@H]1C[C@@H]1c1ccccc1)OCO2`, the inhibition is -2.15% (inactive). For `CN(C)c1ccc(NC(=S)NC(=O)/C=C/c2ccc(Cl)cc2)cc1` the value was 5.85% (inactive). In the case of `COc1cc(C(CCN2CCCC2)c2c(OC)cc(OC)c3ccc(=O)oc23)cc(OC)c1OC` (configuration not stated) it was -13% (inactive). For `COc1cc(C(CCN2CCCCC2)c2c(OC)cc(OC)c3c(C)cc(=O)oc23)cc(OC)c1OC` (configuration not stated) the value was -3.67% (inactive); for `COc1cc(C(CCN2CCCC2)c2c(OC)cc(OC)c3c(C)cc(=O)oc23)cc(OC)c1OC` (configuration not stated), -6.56% (inactive); for `COc1cc(C(CCN2CCOCC2)c2c(OC)cc(OC)c3c(C)cc(=O)oc23)cc(OC)c1OC` (configuration not stated), -15.3% (inactive). Consider `Cn1nc(-c2ccc(OCC(N)=O)cc2)c2ccccc2c1=O`, for which the inhibition was 9.43% (inactive). In the case of `O=S(=O)(Nc1ccc(-c2cn3ccsc3n2)cc1)c1ccc2c(c1)OCCO2` it was -7.36% (inactive); in that of `O=C(O)c1cccc(CSc2ncn[nH]2)c1`, 3.99% (inactive); in that of `Cc1ccc(-n2cc(CN3CCN(Cc4nccn4C)CC3)c(-c3cccc(C)c3)n2)cc1`, -0.87% (inactive). For `CCn1ccnc1CNCc1cn(-c2cc(C)ccc2C)nc1-c1ccccc1` the value was 72% (inactive); for `Cc1ccc(-n2cc(CN(C)Cc3nccn3C)c(-c3ccc(F)cc3)n2)cc1`, 60.4% (inactive). For `Cc1ccc(-n2cc(CN(C)CCc3cn[nH]c3)c(-c3cccc(C)c3)n2)cc1` the value was 6.61% (inactive); for `Cc1ccc(C)c(-n2cc(CNCCCn3cccn3)c(-c3ccccc3)n2)c1`, -1.54% (inactive). As for `CN(Cc1ncc[nH]1)Cc1cn(-c2ccccc2)nc1-c1ccc2c(c1)OCO2`, the inhibition was 6.67% (inactive).

`CCn1ccnc1CN(C)Cc1cn(-c2ccccc2)nc1-c1ccc(OC)cc1F`: the inhibition is 15% (inactive).

For the compound `CN(Cc1cn(-c2ccccc2)nc1-c1ccc2c(c1)OCO2)Cc1nccn1C`, the inhibition was 2.66% (inactive). For `CCS(=O)(=O)c1nc(S(=O)(=O)c2ccc(C)cc2)c(NCCCN(C)C)s1` the value was -3.12% (inactive); for `Cc1cccc(C(=O)N(c2ccccn2)C(C)c2ccco2)c1` (configuration not stated), -1.89% (inactive). As for `CC(c1ccccc1F)n1cc(C(=O)NCc2ccncc2)nn1` (configuration not stated), the inhibition was -6.06% (inactive). For `O=C(NNC(=O)c1cc2cc(OC(F)(F)F)ccc2[nH]1)c1cccc(C(F)(F)F)c1` the value was 0.47% (inactive); for `CN(C)S(=O)(=O)c1ccc2c(c1)c(=O)c(C(=O)NCCCN1CCCCCC1)cn2C`, 0.45% (inactive); for `O=C(COC(=O)c1ccccc1O)Nc1cc([N+](=O)[O-])ccc1Cl`, -5.14% (inactive). In the case of `S=C(NC1CCCCC1)c1ccc2c(c1)OCO2` it was 0.26% (inactive); in that of `CCN1CC(CN(C)Cc2cn(-c3ccc(C)cc3)nc2-c2cccc(C)c2)CC1=O` (configuration not stated), 13.5% (inactive); in that of `Cc1ccc(-n2cc(CNCCCn3cccn3)c(-c3cccc(C)c3)n2)cc1`, 69.4% (inactive). In the case of `CC(C)OC(=O)c1ccc(NC(=O)c2ccccc2)cc1`, the inhibition was 69.1% (inactive). As for `CCCCOC(=O)c1ccc(N)cc1`, the inhibition is 78.1% (inactive).

On to `CCC(=O)Nc1cccc2c1C(=O)N(C)C2=O`, for which the inhibition is -8.82% (inactive). For `COc1ccc(CCNC(=O)Cc2nn(C)c(=O)c3ccccc23)cc1OC` the value was 1% (inactive); for `Cc1nnc(NC(=O)CSc2nnc(Cc3cccn3C)n2-c2cccc(C(F)(F)F)c2)s1`, 4.46% (inactive).

For the compound `CC(C)CN(C(=O)COC(=O)c1ccc(-c2ccccc2)cc1)C1CCS(=O)(=O)C1` (configuration not stated), the inhibition was 4.21% (inactive). For `COc1ccc2cc(C(c3nnnn3CCc3ccccc3)N3CCC(O)CC3)c(=O)[nH]c2c1` (configuration not stated) the value was 4.28% (inactive); for `CCc1ccc2[nH]c(=O)c(C(c3nnnn3CCOC)N3CCN(c4ccccc4)CC3)cc2c1` (configuration not stated), 2.21% (inactive); for `O=C(Cn1c(-c2cscn2)nc2ccccc21)Nc1ccc2ccccc2c1`, 5.71% (inactive).
